# Assay results published in PMC6925144, “A prospective compound screening contest identified broader inhibitors for Sirtuin 1” (Scientific Reports, 2019).
# In all, about 3,200 compounds were measured (“TSA(without NAD+) / Primary screening (TSA) / delta Tm (K)”: median about -0.07, highest 2% from about 0.37 on). The sample as a whole holds a higher share of the highest values than the screen did.
# Target: NAD-dependent deacetylase Sirtuin 1 (human, UniProt Q96EB6)
# Experiment: primary screen, delta tm
# Design: single well (n = 1)
# Conditions: 10 µM
# In short: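 Thermal shift of Sirtuin 1 measured without NAD+, compound at 10 µM (n = 1); value is ΔTm, with hits defined as ΔTm > 0.45 K or < −1.5 K. Hits retested at 5, 10, 20 µM (n = 4) and counterscreened on bovine carbonic anhydrase and ABL1 SH2 domain.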
# Sequence of NAD-dependent deacetylase Sirtuin 1 (Q96EB6 2-747 limits assumed): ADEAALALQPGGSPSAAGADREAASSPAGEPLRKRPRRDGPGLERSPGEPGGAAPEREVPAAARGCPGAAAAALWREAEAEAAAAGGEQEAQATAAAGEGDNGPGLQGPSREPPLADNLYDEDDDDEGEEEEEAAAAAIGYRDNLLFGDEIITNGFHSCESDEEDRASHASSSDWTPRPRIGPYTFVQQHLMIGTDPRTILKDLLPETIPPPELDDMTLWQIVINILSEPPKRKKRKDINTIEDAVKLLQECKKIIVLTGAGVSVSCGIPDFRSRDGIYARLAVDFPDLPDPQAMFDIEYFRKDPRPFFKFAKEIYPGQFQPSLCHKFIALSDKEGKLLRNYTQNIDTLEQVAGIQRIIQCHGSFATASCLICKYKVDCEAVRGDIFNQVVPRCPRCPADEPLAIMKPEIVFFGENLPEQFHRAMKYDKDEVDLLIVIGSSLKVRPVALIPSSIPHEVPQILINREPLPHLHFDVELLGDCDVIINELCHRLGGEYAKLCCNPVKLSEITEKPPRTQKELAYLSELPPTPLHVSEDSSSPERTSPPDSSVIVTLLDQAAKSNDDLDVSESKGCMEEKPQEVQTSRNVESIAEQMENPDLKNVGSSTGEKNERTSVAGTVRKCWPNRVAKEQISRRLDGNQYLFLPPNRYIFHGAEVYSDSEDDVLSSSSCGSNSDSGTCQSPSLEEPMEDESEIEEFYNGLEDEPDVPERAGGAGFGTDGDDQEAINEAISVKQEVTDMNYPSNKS
row,Structure (SMILES),TSA(without NAD+) / Primary screening (TSA) / delta Tm (K)
1,Cc1sc(NC(=O)C2CCN(c3ncc(C(F)(F)F)cc3Cl)CC2)c(C(N)=O)c1C,0.28
2,COc1ccc(C(N)=O)cc1NC(=O)c1nc2nc(C)cc(C)n2n1,-0.15
3,CC1CCC(NN)CC1 (stereo not shown),-0.08
4,Cn1c2ccccc2c2cc(S(=O)(=O)NCc3cccc(NC(=O)C4CC4)c3)ccc21,-0.03
5,O=C(Nc1cccc(S(=O)(=O)N2CCOCC2)c1)c1cn(-c2ccccc2)nc1-c1ccc(Cl)cc1,0.58
6,NC(=O)C1CCN(c2nc(-c3cccs3)nc3sc4c(c23)CCCC4)CC1,2.58
7,COc1ccc(N(C)S(=O)(=O)c2cccc(C(=O)Nc3ccc(Br)cc3)c2)cc1,0.36
8,Cc1ccc(NC(=O)CN2CCN(C(=O)c3ccc(-c4ccc(Cl)cc4)o3)CC2)cc1,0.08
9,CC(NC(=O)COC(=O)c1ccc2c(c1)S(=O)(=O)c1ccccc1C2=O)C12CC3CC(CC(C3)C1)C2 (stereo not shown),0.17
10,Cc1cc(N(C)C)n2nc(C(F)(F)F)c(-c3ccccc3)c2n1,-0.18
11,COc1ccc(C(=O)C2=C(O)C(=O)N(CCCN3CCOCC3)C2c2ccccc2)cc1C (stereo not shown),0.06
12,CN(C)c1ccc(NC(=O)c2cccc(S(=O)(=O)N(C)c3cccc(Cl)c3)c2)cc1,0.27
13,O=C(C1=C(O)C(=O)N(CCCN2CCOCC2)C1c1ccco1)c1ccco1 (stereo not shown),-0.22
14,N#Cc1cc(Br)ccc1NCC1(CCO)CCOC1 (stereo not shown),-0.24
15,Cc1ccc(NC(=O)NCCc2cccc(O)c2)cc1NC(=O)NCCc1cccc(O)c1,0.38
16,O=c1c2ccccc2ncn1CC(O)c1ccccc1Cl (stereo not shown),-0.17
17,Cc1ccc(Nc2nc(CSc3nnc(NCc4ccco4)s3)cs2)cc1,-0.17
18,COc1ccc(N(C)S(=O)(=O)c2cccc(C(=O)Nc3sc4c(c3C(N)=O)CCC(C)C4)c2)cc1 (stereo not shown),0.08
19,COc1cc(/C=N/NC(=O)c2cc3c(s2)CCCC3)ccc1OS(=O)(=O)c1cc(C)ccc1C,0.32
20,NC(=O)c1ncn(-c2ccncc2)c1N,-0.02
21,CC(=O)N1Cc2ccccc2CC1C(=O)NC1CCOc2ccccc21 (stereo not shown),-0.13
22,COc1cc(NC(C)C(=O)Nc2ccc(C(N)=O)cc2)cc(OC)c1OC (stereo not shown),-0.18

row,Structure (SMILES),TSA(without NAD+) / Primary screening (TSA) / delta Tm (K)
1,Cc1ccc(C(C)(C)C)cc1S(=O)(=O)Nc1cccc(C(=O)NNC(=O)c2cccc(S(=O)(=O)Nc3cccc(C(F)(F)F)c3)c2)c1,1.22
2,Cc1nc(-c2ccc(CCNC(=O)c3ccc(NC(=O)c4cccs4)cc3)s2)cs1,0.63
3,Cc1ccc(C23CC4CC(CC(C(=O)OCC(=O)Nc5ccc(S(N)(=O)=O)cc5)(C4)C2)C3)cc1,0.32
4,Cc1ccc(N(C)S(=O)(=O)c2cccc(C(=O)Nc3ccc(C(N)=O)cc3)c2)cc1,0.46
5,COc1ccc(C(=O)NCCc2ccc(-c3csc(C)n3)s2)cc1,0.07
6,N#CC(C(=O)c1ccc(NS(=O)(=O)c2ccccc2)cc1)c1nc(-c2ccccn2)cs1 (stereo not shown),0.46
7,COc1ccc(C(=O)C2=C(O)C(=O)N(CCCN3CCOCC3)C2c2ccco2)cc1Cl (stereo not shown),0.02
8,Cc1nc2c(C(N)=O)ncn2c(C)c1CCC(=O)Nc1ccc(F)c(C(N)=O)c1,0.02
9,c1ccc(CN2CCCCCC2)c(CNc2ccc3nnnn3n2)c1,-0.11
10,Cc1ccc(C(=O)NNC(=O)c2cccc(S(=O)(=O)N(C)c3ccc(C)cc3)c2)cc1,-0.14
11,CC(C#N)(NC(=O)CNc1cccnc1-c1ccccc1)C1CC1 (stereo not shown),0.08
12,CC(C)Oc1ccc(C2C(C(=O)c3ccco3)=C(O)C(=O)N2CCCN2CCOCC2)cc1 (stereo not shown),-0.02
13,COc1ccc(NC(=O)CSc2nnc(Nc3ccc(SC(F)F)cc3)s2)cc1OC,0.73
14,O=C1NC(=O)c2ccccc2/C1=C\NNC(=O)C12CC3CC(CC(C3)C1)C2,0.33
15,Cc1sc2ncnc(N3CCC(C(N)=O)CC3)c2c1C,-0.11
16,CN(c1cccc(Cl)c1)S(=O)(=O)c1cccc(C(=O)Nc2cc(C(N)=O)cc(C(N)=O)c2)c1,0.15
17,Cc1ccc(C23CC4CC(CC(C(=O)OC(C)C(=O)Nc5ccc(S(N)(=O)=O)cc5)(C4)C2)C3)cc1C (stereo not shown),0.48
18,CS(=O)(=O)c1ccc(NC(=O)c2ccccc2SCC(=O)NC23CC4CC(CC(C4)C2)C3)cc1,-0.03
19,CC(=O)Nc1ccc(NC(=O)c2cccc(S(=O)(=O)N(C)c3ccc(C)cc3)c2)cc1,-0.11
20,O=C(C1=C(O)C(=O)N(CCCN2CCOCC2)C1c1ccco1)c1ccc(F)cc1 (stereo not shown),-0.08
21,Cc1ccc2nc(-c3ccc(NC(=O)C(C)Cl)cc3)sc2c1 (stereo not shown),0.22
22,CCCn1nnnc1CN1C(=O)NC(Cc2c[nH]c3ccccc23)C1=O (stereo not shown),-0.28

row,Structure (SMILES),TSA(without NAD+) / Primary screening (TSA) / delta Tm (K)
1,Cc1ccc(NC(=O)c2cccc(S(=O)(=O)N(C)c3ccc(C)cc3)c2)cc1,0.45
2,Nc1nc(-c2c(-c3ccccc3)[nH]c3ccccc23)cs1,0.09
3,O=C(CCc1c[nH]c2ccccc12)NCCc1ccco1,-0.05
4,CC1(C)CC1N (stereo not shown),-0.22
5,Cc1noc(C)c1CC(=O)OCc1cn(-c2ccccc2)nc1-c1ccc(Cl)cc1,0.22
6,COC(=O)c1ccccc1NC(=O)Cc1c[nH]c2ccccc12,-0.22
7,C=CCOc1cccc(C2C(C(=O)c3ccco3)=C(O)C(=O)N2CCCN2CCOCC2)c1 (stereo not shown),-0.08
8,CCCOc1ccc(C(=O)C2=C(O)C(=O)N(CCCN3CCOCC3)C2c2ccccc2F)cc1 (stereo not shown),-0.27
9,COc1ccc(NC(=O)c2ccc(NC(=O)COC(=O)C34CC5CC(CC(Br)(C5)C3)C4)cc2)cc1,1.08
10,COc1ccc(N(C)S(=O)(=O)c2cccc(C(=O)Nc3cccc(C#N)c3)c2)cc1,0.22
11,CC(Nc1ccnc(CC#N)c1)C(=O)N1CCCCC1C (stereo not shown),-0.28
12,COc1ccc(N(C)S(=O)(=O)c2cccc(C(=O)Nc3ccc(OC)c(OC)c3)c2)cc1,-0.31
13,O=C1/C(=C/c2ccccc2)Oc2cc(O)ccc21,0.08
14,O=C(C1=C(O)C(=O)N(CCCN2CCOCC2)C1c1ccco1)c1cc2ccccc2o1 (stereo not shown),0.02
15,N#Cc1c(Cn2nnc3ccccc3c2=O)cn2ccccc12,0.07
16,CN(c1cccc(Cl)c1)S(=O)(=O)c1cccc(C(=O)Nc2sccc2C(N)=O)c1,0.18
17,CN(c1ccccc1)S(=O)(=O)c1ccc(C(=O)Nc2cccc(S(=O)(=O)N3CCOCC3)c2)cc1,0.02
18,Cc1ccc(C(=O)Nc2nc3ccc(NS(=O)(=O)c4ccc5c(c4)CCC(=O)N5)cc3s2)s1,0.66
19,CCC(N)C(N)=O (stereo not shown),-0.22
20,Cc1nc2ccccc2nc1SCc1cc(=O)n2ccsc2n1,0.02
21,O=C(COc1ccccc1C(=O)Nc1ccc(S(=O)(=O)Nc2nccs2)cc1)Nc1cccc(C(F)(F)F)c1,0.98
22,Cc1ccc(Nc2nnc(SCC(=O)NC(=O)NCc3ccco3)s2)cc1,0.07

row,Structure (SMILES),TSA(without NAD+) / Primary screening (TSA) / delta Tm (K)
1,Cc1ccc(NC(=O)C(OC(=O)C23CC4CC(CC(O)(C4)C2)C3)c2ccccc2)c([N+](=O)[O-])c1 (stereo not shown),0.07
2,COc1ccccc1NC(=O)COc1ccc(C(=O)OCC(=O)NC23CC4CC(CC(C4)C2)C3)cc1OC,0.08
3,O=C1CCCN1c1cccc(NS(=O)(=O)c2cccc(F)c2)c1,-0.02
4,O=C(Nc1cccc(Cn2[nH]c(=O)ccc2=O)c1)c1cccc(Oc2ccccc2)c1,-0.13
5,Cc1nc(N2CCN(c3cccc(C(F)(F)F)c3)CC2)c2c3c(sc2n1)CCC3,0.16
6,COc1ccc(N(C)S(=O)(=O)c2cccc(C(=O)Nc3ccc4ccccc4c3)c2)cc1,0.82
7,CCOc1ccc(/C=C(/C#N)C(=O)c2c[nH]c3cc(F)ccc23)cc1,0.06
8,CC(C)OC(=O)CC(Nc1ccc2nnnn2n1)c1ccccc1 (stereo not shown),-0.07
9,COc1ccc(NC(=O)c2ccc(NC(=O)c3cnoc3C)cc2)cc1OCc1cccnc1,-0.18
10,CCSCCOC(=O)c1ccc2[nH]c(C(F)F)nc2c1,-0.04
11,CN(c1ccccc1)S(=O)(=O)c1cccc(NC(=O)c2ccc(C(N)=O)cc2)c1,0.02
12,CCOc1cc(/C=N/NC(=O)c2cc3c(s2)CCCC3)ccc1OCC(=O)Nc1cccc(C(F)(F)F)c1,5.11
13,CC(C)(C)c1ccccc1NC(=O)c1ccc(S(=O)(=O)N2CCCC2)cc1,-0.07
14,Cc1sc2nc(-c3cccs3)nc(N3CCC(C(N)=O)CC3)c2c1C,0.58
15,CCc1cc2c(N3CCCC3)nc(C)nc2s1,-0.07
16,O=C(NCC1CCCO1)Nc1ccc(NC(=O)c2ccccn2)cc1 (stereo not shown),0.07
17,c1ccc(-c2[nH]c3c(ccc4ccccc43)c2-c2ccccc2)cc1,0.52
18,CN(c1cccc(Cl)c1)S(=O)(=O)c1cccc(C(=O)Nc2ncc(C(N)=O)s2)c1,0.37
19,NC(=O)c1ccc(COC(=O)c2cc3c(ccc4ccccc43)[nH]2)cc1,0.05
20,CCOc1cc(N2CCOCC2)c(OCC)cc1NC(=O)C1=COCCO1,-0.15
21,COc1ccc(/C=N/c2ccc(C(=O)O)cc2)cc1Br,0.07
22,CC1(C)C(=O)Nc2ccccc2N1C(=O)CNc1cccc2c1CCCC2,-0.24
